From PubChem BioAssay (NCATS)
Results filed as inconclusive are left out. The source made the active and inactive calls. Unless noted, the call rests on the fitted dose curve; in most records, active means well fitted curve in either direction with a large enough effect (not every such curve was filed as active); inconclusive means small, poorly fitted or top-dose-only effect, or another doubt; inactive means flat fitted curve, though single readings scatter.

Experiments:
[1] = tested on: HIV-1 nucleocapsid protein NCp7 (binding to TG oligonucleotide); experiment: HIV Nucleocapsid (AID 346; call rule not given here;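 further: potency means the concentration at half of the fitted maximal effect; potency is for inhibitors that block NC binding and lower polarization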); details: HIV-1 NC / fluorescein-TGTGTGTG probe, fluorescence polarization
Procedure, shortened: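 HIV-1 NC (100 nM) binding to fluorescein-labelled ssDNA TG4xF (10 nM) in Hepes pH 7.5, 250mM NaCl, 1uM ZnCl2, TCEP and 2-mercaptoethanol; compounds pin-transferred, 1 hr room temperature, fluorescence polarization read on CCD imager.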

[2] = target: Lysosomal acid glucosylceramidase (Homo sapiens) (UniProt P04062); experiment: Glucocerebrosidase-p2 (AID 348; in the data active means potency below about 10 µM; further: potency means the concentration at half of the fitted maximal effect); details: purified GBA, blue fluorogenic substrate, 40 min
Lysosomal acid glucosylceramidase (Homo sapiens), sequence (P04062 whole entry, looked up): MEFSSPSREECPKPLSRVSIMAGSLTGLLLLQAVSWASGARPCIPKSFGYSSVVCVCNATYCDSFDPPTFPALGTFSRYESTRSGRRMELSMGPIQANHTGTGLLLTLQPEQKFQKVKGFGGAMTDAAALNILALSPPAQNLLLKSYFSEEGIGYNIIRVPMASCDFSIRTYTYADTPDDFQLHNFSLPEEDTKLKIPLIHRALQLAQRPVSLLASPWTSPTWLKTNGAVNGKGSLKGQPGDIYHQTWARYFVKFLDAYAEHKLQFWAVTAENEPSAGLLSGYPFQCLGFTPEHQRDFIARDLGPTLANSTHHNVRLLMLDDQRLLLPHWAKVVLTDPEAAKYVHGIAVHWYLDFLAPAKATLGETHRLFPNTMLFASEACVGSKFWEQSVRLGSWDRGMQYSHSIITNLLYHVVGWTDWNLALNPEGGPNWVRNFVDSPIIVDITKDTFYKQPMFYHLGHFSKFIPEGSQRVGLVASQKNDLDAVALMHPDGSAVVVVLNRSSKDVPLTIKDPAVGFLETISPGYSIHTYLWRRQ
Procedure, shortened: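 Normal human glucocerebrosidase (0.2 nM) with blue fluorogenic substrate (80 uM final) in citrate/phosphate pH 5.9 with 10mM sodium taurocholate, 0.01% tween-20; 40 min RT, NaOH/glycine stop; fluorescence Ex 365/Em 440; AC50 from a titration from 0.6 nM upwards.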

[3] = AP1 Signaling Pathway (AID 357); details: ME-180 AP-1-bla reporter, EGF-induced, beta-lactamase ratio, 5 h; at 7.69 µM (top of the series) unless noted;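 further: ME-180 reporter cells stimulated with EGF at its EC50 level; on the % scale 0 is the no-effect control and ±100 the full control effect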
Procedure, shortened: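 Titration-series screen for positive or negative modulators of EC50 EGF-induced signaling in ME-180 cells carrying an AP-1-driven beta-lactamase reporter. After 5 hours at 37 degrees Celsius, CCF4 460nm/530nm emission ratio gave %Activity; AC50 values derived.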

[4] = target: Cytochrome P450 1A2 (Homo sapiens) (UniProt P05177); experiment: p450-cyp1a2 (AID 410; calls by dose curve;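 further: -100% = full effect of reference inhibitor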); details: recombinant CYP1A2, luciferin-ME demethylation, luminescence; series mostly up to 11.4 µM
Cytochrome P450 1A2 (Homo sapiens), sequence (P05177 whole entry, looked up): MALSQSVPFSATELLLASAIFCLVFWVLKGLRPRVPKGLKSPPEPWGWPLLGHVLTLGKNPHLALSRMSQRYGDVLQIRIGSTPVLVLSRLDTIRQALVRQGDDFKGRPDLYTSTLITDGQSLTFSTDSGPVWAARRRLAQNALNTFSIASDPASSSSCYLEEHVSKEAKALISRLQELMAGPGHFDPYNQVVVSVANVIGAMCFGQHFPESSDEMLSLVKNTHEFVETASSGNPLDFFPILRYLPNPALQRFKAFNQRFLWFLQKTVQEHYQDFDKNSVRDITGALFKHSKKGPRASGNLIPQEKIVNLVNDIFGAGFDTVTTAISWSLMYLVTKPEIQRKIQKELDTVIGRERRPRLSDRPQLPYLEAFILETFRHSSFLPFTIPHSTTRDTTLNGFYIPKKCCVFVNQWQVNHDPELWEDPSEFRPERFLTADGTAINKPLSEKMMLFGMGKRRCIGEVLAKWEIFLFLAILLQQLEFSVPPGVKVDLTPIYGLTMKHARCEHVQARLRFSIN
Procedure, shortened: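 Luminescent demethylation readout: Luciferin-ME (100uM, equal to Km) turned over by 20nM CYP1A2 for 60 min at room temperature after NADPH regeneration addition, following 10 min compound preincubation. Normalization used 57 uM furafylline as full inhibition.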

[5] = NFAT Signaling Pathway (AID 444); details: Jurkat NFAT-bla M1, carbachol, beta-lactamase ratio, 5 h; at 7.69 µM (top of the series) unless noted;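 further: carbachol stimulus at about its EC50 of 1 µM final; on the % scale 0 is the no-effect control and ±100 the full control effect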
Procedure, shortened: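 Read-out: CCF4 FRET ratio (460 nm/530 nm) after 1 h RT dye loading, used for %activity and AC50 from titration series. Cells: Jurkat NFAT-β-lactamase/M1 line, treated with compound plus 1 uM carbachol for 5 h, 37 °C.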

[6] = Stat Signaling Pathway (AID 446); details: ME-180 (cervical carcinoma) SIE beta-lactamase reporter, IL-6 stimulated, 5 h; at 7.69 µM (top of the series) unless noted;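 further: ME-180 cervical cancer cells given 40 pM IL-6 alongside compound; SIE-controlled beta-lactamase reporter measured as 460/530 nm FRET emission ratio; on the % scale 0 is the no-effect control and ±100 the full control effect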
Procedure, shortened: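 FRET read-out (405 nm excitation, 460/530 nm emission) of a beta-lactamase reporter under a STAT-inducible element in ME-180 cervical carcinoma cells. Cells with compound receive 40 pM IL-6 for 5 h. Values are normalised to AC90 stimulation and AC90 JAK-inhibitor controls.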

[7] = target: Glucocorticoid receptor (Homo sapiens) (UniProt P04150); experiment: GR-GFP Redistribution (AID 450;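 active means compounds whose dose series gives a full or clear partial fitted curve of increased nuclear translocation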; further: potency means the concentration at half of the fitted maximal effect); details: U2OS GR-GFP nuclear translocation, laser cytometry, 2 h
Glucocorticoid receptor (Homo sapiens), sequence (P04150 whole entry, looked up, the tested form may be a part): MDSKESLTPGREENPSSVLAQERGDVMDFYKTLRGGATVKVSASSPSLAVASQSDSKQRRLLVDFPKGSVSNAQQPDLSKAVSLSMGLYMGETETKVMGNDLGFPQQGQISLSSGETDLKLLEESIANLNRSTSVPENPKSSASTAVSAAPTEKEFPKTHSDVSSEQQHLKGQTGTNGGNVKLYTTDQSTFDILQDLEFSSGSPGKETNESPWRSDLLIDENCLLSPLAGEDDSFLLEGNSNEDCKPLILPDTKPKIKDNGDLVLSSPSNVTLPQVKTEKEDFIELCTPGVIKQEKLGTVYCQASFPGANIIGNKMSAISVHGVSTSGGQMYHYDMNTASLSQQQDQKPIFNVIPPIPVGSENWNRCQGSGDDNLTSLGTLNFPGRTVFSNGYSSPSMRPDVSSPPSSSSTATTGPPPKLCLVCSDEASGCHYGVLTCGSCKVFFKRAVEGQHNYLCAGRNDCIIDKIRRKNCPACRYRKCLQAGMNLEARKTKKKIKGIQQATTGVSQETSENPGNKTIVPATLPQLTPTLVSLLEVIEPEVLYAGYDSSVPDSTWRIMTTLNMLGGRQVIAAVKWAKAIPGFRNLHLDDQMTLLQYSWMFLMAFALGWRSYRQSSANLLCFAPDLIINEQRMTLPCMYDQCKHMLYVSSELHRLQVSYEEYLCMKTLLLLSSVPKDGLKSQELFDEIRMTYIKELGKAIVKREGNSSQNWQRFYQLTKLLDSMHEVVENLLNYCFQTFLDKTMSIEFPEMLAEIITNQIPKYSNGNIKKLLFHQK

[8] = target: Glucocorticoid receptor (Homo sapiens) (UniProt P04150); experiment: GR-EFC Redistribution (AID 451; calls by dose curve; further: potency means the concentration at half of the fitted maximal effect); details: CHO-K1 GR-EFC translocation, beta-gal luminescence, 2 h
Procedure, shortened: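 Translocation of GR-ED fusion to nuclear EA restores b-gal, read by luminescence after 1 h room-temperature detection. Engineered CHO-K1 biosensor cells, 1,000/well, exposed 2 h at 37 C to titrations up to 46 uM final.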

[9] = target: Mitogen-activated protein kinase 10 (Mus musculus) (UniProt Q61831); experiment: JNK3 AlphaScreen Assay (AID 530); details: JNK3 lysate, c-Jun phosphorylation; series mostly up to 57.1 µM;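 further: kinase came from lysate of stimulated human HepG2 cells; signal reports phosphorylation of biotinylated GST-cJun 1-79 at Ser73 with 10 µM ATP; on the % scale 0 is the no-effect control and ±100 the full control effect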
Procedure, shortened: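 qHTS titrations with 15 min compound pre-incubation before adding ATP (10 uM final). Read-out: AlphaScreen of Ser73-phosphorylated biotin-GST-cJun using HepG2 lysate JNK3 activated by IL-1β and TNFα.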

[10] = target: 3',5'-cyclic-AMP phosphodiesterase 4B (Homo sapiens) (UniProt Q07343); experiment: qHTS Assay for Inhibitors of PDE-IV (AID 607; active means well fitted activation curve with a large enough effect in the main read-out, with a control signal flat, not every such curve was filed as active; further: % of control where 0% means no effect); details: HEK293 ACTOne CNG channel cells, membrane potential fluorescence; series mostly up to 22.9 µM
3',5'-cyclic-AMP phosphodiesterase 4B (Homo sapiens), sequence (Q07343 whole entry, looked up): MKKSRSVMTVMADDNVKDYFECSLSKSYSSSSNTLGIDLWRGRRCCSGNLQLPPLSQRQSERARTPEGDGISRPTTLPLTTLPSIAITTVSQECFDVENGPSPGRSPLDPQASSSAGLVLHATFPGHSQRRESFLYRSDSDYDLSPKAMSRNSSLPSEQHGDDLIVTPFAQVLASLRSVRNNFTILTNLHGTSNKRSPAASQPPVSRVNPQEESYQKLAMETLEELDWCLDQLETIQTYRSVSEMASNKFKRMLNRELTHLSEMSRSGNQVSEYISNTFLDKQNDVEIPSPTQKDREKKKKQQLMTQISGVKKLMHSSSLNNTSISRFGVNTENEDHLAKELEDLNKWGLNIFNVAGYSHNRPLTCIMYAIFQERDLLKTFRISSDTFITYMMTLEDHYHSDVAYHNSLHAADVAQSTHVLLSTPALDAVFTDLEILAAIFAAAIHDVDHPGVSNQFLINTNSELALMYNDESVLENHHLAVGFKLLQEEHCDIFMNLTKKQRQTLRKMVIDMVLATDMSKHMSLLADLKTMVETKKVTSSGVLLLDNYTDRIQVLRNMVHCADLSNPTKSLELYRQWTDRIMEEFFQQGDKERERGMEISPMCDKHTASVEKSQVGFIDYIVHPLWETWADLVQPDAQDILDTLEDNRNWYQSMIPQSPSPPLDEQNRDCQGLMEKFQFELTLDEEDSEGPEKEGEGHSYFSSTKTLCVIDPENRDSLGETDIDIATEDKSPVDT
Procedure, shortened: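 Cell-based read-out of cAMP via a modified cyclic nucleotide-gated channel and membrane potential dye (535/590 nm) in HEK293 cells expressing PDE4 endogenously. Compounds tested up to 22.9 uM final; 100 uM RO 20-1724 reference.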

COc1ccccc1CNc1ncncc1-c1cccc(NS(C)(=O)=O)c1
inactive: Potency [1] > 20 µM

CO[C@H]1[C@H](O)[C@H](O[C@@H]2[C@H](Oc3cccc4c(O)c5c(=O)oc6ccc(C)c7c(=O)oc(c34)c5c67)O[C@@H](C)[C@H](O)[C@H]2O)O[C@@H](C)[C@@H]1O
inactive: Potency [2] > 11.4 µM | activity change, negative = inhibition [3] 1.4% | Potency [4] | activity change, negative = inhibition [5] 10.4% | activity, negative = inhibition [6] 7.37% | Potency [7] > 46 µM | Potency [8] > 9.22 µM | activity change, negative = inhibition [9] 1.22% [at 11.4 µM] | outcome [10]

NC[C@@H](O)CSP(=O)(O)O
inactive: Potency [2] > 11.4 µM | activity change, negative = inhibition [3] -1.23% | Potency [4] | activity change, negative = inhibition [5] -18.7% | activity, negative = inhibition [6] 2.46% | Potency [7] > 46 µM | Potency [8] > 9.22 µM | activity change, negative = inhibition [9] -5.07% [at 11.4 µM] | outcome [10]
